Bioassay records as filed in PubChem BioAssay.
The list is not random: actives were taken first. Their share in the collection is about 2.4%.
Pol iota inh = blocks human DNA polymerase iota activity; Pol iota fluorescent replication assay, 10 min; Q9UNA4; actives 1% (n = 390,000); Potency, µM (titrated, usually from 115 µM), without a hit: top-dose activity, negative = inhibition, actives largely listed as inhibitors
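Fluorescent replication assay read twice, at 0 min and 10 min after adding 50 nM (final) substrate. Enzyme (10 nM) and compounds were first incubated 15 min at room temperature; enzyme-free buffer wells were negative controls.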
FEN1 inh = inhibitors of human flap endonuclease 1 | Potency, µM (titrated, usually from 114 µM), for the others: top-dose activity change, negative = inhibition, actives largely listed as inhibitors | AID 588795 | actives 0.35% (n = 390,000) | P39748 | Recombinant FEN1 flap cleavage, fluorescence, 15 min; note: % is set by controls: 0 for no effect and ±100 for the full control effect; nearly all actives have a fitted effect of over 65% in size
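Enzyme 10 nM, 15 min RT preincubation with compound; start with substrate 50 nM final; reads at 0 and 15 min; qHTS titration, four-parameter Hill fit.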
WRN inhibitor = inhibitors of human WRN helicase; AID 651768; actives 0.46% (n = 360,000); Q14191; Potency, µM (titrated, usually from 114 µM), for inactives: at the highest dose activity change, negative = inhibition, hits mostly inhibitors; WRN helicase unwinding, fluorescent forked duplex, kinetic; note: % is set by controls: 0 for no effect and ±100 for the full control effect; nearly all actives have a fitted effect of over 55% in size
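Kinetic fluorescence helicase assay: unwinding of a quenched forked DNA duplex (100 nM final) with 2 mM ATP final raises red fluorescence (525/598 nm). Compounds sat 15 min at room temperature with 20 nM WRN beforehand.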
Pol eta inh = DNA polymerase eta (human) inhibition | Q9Y253 | recombinant Pol eta, fluorescent DNA replication assay | Potency, µM (highest dose often 114 µM), for the others: at the highest dose activity change, negative = inhibition, usual class: inhibitors | actives 1.2% (n = 390,000) | AID 588591; note: % is set by controls: 0 for no effect and ±100 for the full control effect
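Pol eta (10 nM) was preincubated with compounds for 15 min at room temperature, after which fluorescent replication substrate (50 nM final) was added to start the reaction. Fluorescence was read kinetically at 0 and 10 min.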
POLK inh = blocks human DNA polymerase kappa activity; AID 588579; purified Pol kappa, fluorescent DNA synthesis assay, 10 min; Potency, µM (highest dose often 107 µM), for inactives: at the highest dose activity, negative = inhibition, hits mostly inhibitors; actives 0.53% (n = 400,000); Q9UBT6; note: % is set by controls: 0 for no effect and ±100 for the full control effect
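10 nM Pol kappa was preincubated with compounds for 15 min at room temperature. Reaction started with 50 nM (final) substrate. Fluorescence read kinetically at 0 and 10 min.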
POLB inh = DNA polymerase beta (human) inhibition | actives 1.3% (n = 340,000) | P06746 | Pol beta primer extension/strand displacement, fluorescence kinetic | Potency, µM (highest dose often 114 µM), inactives show top-dose activity change, negative = inhibition, usual class: inhibitors; note: % is set by controls: 0 for no effect and ±100 for the full control effect
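Values derive from four-parameter Hill fits of normalized kinetic data: reads at 0 and 10 min following addition of 50 nM substrate to 10 nM Pol beta preincubated 15 min with compound.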
TbPGK inh = blocks T. brucei phosphoglycerate kinase. TbPGK coupled GAPDH assay, Kinase-Glo luminescence. actives 79% (n = 500). shares compounds with POLK inh. Potency, µM (series often up to 57.5 µM), without a hit: at the highest dose activity change, negative = inhibition, actives largely listed as inhibitors; note: % is set by controls: 0 for no effect and ±100 for the full control effect; nearly all actives have a fitted effect of over 65% in size
Target sequence (P07378 whole entry, looked up): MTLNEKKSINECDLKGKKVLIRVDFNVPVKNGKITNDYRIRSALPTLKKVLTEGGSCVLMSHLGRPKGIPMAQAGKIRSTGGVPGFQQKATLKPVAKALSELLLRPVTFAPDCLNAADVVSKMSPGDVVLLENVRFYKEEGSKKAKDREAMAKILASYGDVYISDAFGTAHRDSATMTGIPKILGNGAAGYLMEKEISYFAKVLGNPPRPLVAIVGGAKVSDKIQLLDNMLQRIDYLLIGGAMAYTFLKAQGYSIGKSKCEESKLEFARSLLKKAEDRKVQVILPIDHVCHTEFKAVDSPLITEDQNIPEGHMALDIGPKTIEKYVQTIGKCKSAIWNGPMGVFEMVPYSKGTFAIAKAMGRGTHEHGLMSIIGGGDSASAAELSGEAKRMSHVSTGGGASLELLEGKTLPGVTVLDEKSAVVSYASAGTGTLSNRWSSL
POLI cherry-pick = Confirm cherry-picked inhibitors of human polymerase iota. Pol iota primer extension, TAMRA/BHQ fluorescence. shares compounds with POLK inh. actives 77% (n = 1,500). Potency, µM, usual class: inhibitors
The depositor's hits bear a star; ? = inconclusive; . = not tested or not shown; [ ] = dose if it differs, or a comment. Calls come from the whole dose curve; as a rule, active = well fitted curve in the direction sought with a large enough effect; inconclusive = small, poorly fitted or top-dose-only effect, or another doubt; inactive = no such curve, though single readings can be large; an effect the other way counts as inactive or inconclusive. Potency is the fitted concentration of half-maximal effect.

SMILES | Pol iota inh | FEN1 inh | WRN inhibitor | Pol eta inh | POLK inh | POLB inh | TbPGK inh | others
COc1ccc(C(=O)O/N=C(/C)c2cccs2)cc1 | 3% | -5% | -13% | -10% | -3% | 14% | 5.8µM*
OC[C@H]1O[C@H](n2cnc3c(N[C@H]4CCC[C@@H]4O)ncnc32)[C@H](O)[C@@H]1O | . | . | . | . | -11%[60.1 µM] | . | .
COc1cc(OC)c(NC(=O)c2nn(C)c3c2COc2ccccc2-3)cc1Cl | 15% | 8% | . | -12% | -3% | -1% | .
Clc1ccccc1Nc1nnc(-c2ccncc2)s1 | 5% | -2% | ? | 4% | -1% | 0% | 15µM*
O=c1c2ccccc2ncn1-c1ccc(Br)cc1[N+](=O)[O-] | 26% | 1% | 4% | -21% | 0% | -5% | .
COCc1c(Br)c(C)nc(OCC(=O)N/N=C/c2ccc(C)o2)c1C#N | 0% | 16% | -1% | -17% | -1% | 17% | .
COC(=O)c1c2c(nc3ccccc13)CCC2 | 0% | -7% | -10% | -12% | 7% | ? | .
O=C(/C=C/c1ccc([N+](=O)[O-])cc1)Oc1ccc(/C=N/NC(=O)c2ccncc2)cc1 | 79µM* | ? | -13%[11.6 µM] | ? | 22µM* | -2% | . | POLI cherry-pick=?
CCCCNc1c(-c2ccc(OC)c(SC3CCCCC3)c2)nc2ccc(C)cn12 | -15% | -14% | -30% | -27% | -17% | . | .
CCN(CC)S(=O)(=O)c1ccc(NC(=O)CSc2nnc3c(n2)[nH]c2ccccc23)cc1 | 18% | -4% | . | . | -4% | . | .
O=C(O)[C@@H]1CN[C@@H](C(=O)O)C1 | . | . | . | . | 8%[19.4 µM] | . | .
COc1ccc(CN2CC[C@H]3C=CC[C@@H](C(=O)Nc4nccs4)[C@H]3C2=O)cc1OC | 8% | 14% | . | . | -22% | . | .
CCOc1ccc(NC(=O)Cn2cc(C(=O)c3ccc(CC)cc3)c(=O)c3cc(C)ccc32)cc1 | 16% | -3% | . | 50µM* | -9% | ? | . | POLI cherry-pick=?
COc1cccc(CNCCSc2nnnn2C)c1OCc1ccc(Cl)cc1Cl | -17% | -8% | . | -11% | -11% | -25% | 0%
COc1cc(C(=O)OCC(=O)NCc2ccco2)cc(OC)c1OC | ? | 2% | -12% | ? | -15% | ? | .
O=C1/C(=C\c2cccc(O)c2O)SC(=S)N1Cc1ccccc1 | ? | -31% | -23% | ? | -7% | -20% | .
CC1CCN(S(=O)(=O)c2ccc3c(ccn3CCC(=O)NCc3ccccc3F)c2)CC1 | -1% | -13% | . | -9% | -7% | 8% | .
CCOC(=O)c1cnc2ccc(OC(F)(F)F)cc2c1Nc1ccccc1C(=O)O | 1% | -6% | . | -14% | 2% | 21% | -17%
COc1ccc(C(=O)/C=C/c2ccccc2)c(O)c1 | ? | -19% | -9% | -1% | -1% | -2% | .
Cc1ccc(C(=O)O/N=C(\N)c2ccccn2)cc1 | 30% | -14% | 1% | -8% | -9% | -2% | 6.5µM*
COc1ccc2[nH]c(C)c(C(=O)CNc3nccs3)c2c1 | 33% | -5% | . | . | -9% | . | .
Cc1csc(N=Nc2ccc(N(C)C)cc2)[n+]1[O-] | . | . | -32% | ? | . | . | 13µM*
CCC(Sc1nc2ccsc2c(=O)n1CCC(=O)O)C(=O)Nc1ccc(Cl)cc1 (stereo unspecified) | . | . | 4% | -14% | . | . | .
CCCCNc1cc(NC2CCCCC2)c2c3c(onc13)-c1ccccc1C2=O | ? | 4% | . | 71µM* | -7% | ? | . | POLI cherry-pick=60*
CCOC(=O)c1cnc(Cc2ccccc2)[nH]c1=O | 20% | -6% | 0% | -19% | -13% | 1% | .
SMILES | Pol iota inh | FEN1 inh | WRN inhibitor | Pol eta inh | POLK inh | POLB inh | TbPGK inh | others
Cc1ccc(C(=O)O/N=C(\N)c2ccccn2)c(Cl)c1 | 6% | 19% | -2% | 0% | -6% | 17% | 18µM*
CCCCC1=CC2=C(c3ccco3)C(=O)C(C)(OC(=O)c3ccc(OC)cc3)C(=O)C2=CN1CC(C)C (stereo unspecified) | 36% | 11% | -11% | -3% | 3% | 3% | .
O=C(O)c1ccc(-n2cccc2/C=C2\SC(=O)N(Cc3ccc(Cl)c(Cl)c3)C2=O)cc1 | . | . | . | . | . | . | . | POLI cherry-pick=67*
COc1cc2c(cc1OC)-c1cc3ccc(OC)c(OC)c3c[n+]1CC2 | -17% | ? | 7%[11.6 µM] | -16% | -9% | . | .
O=C(N/N=C/c1ccc(Cl)c([N+](=O)[O-])c1)c1ccc2c(c1)OCCO2 | -24% | ? | ? | ? | -10% | . | . | POLI cherry-pick=75*
O=C(Cc1cccs1)Nc1ccccc1 | 6% | -2% | -5% | -18% | -1% | 70% | .
COc1ccc(N2CCN(C(CNC(=O)C(=O)NCc3ccc(F)cc3)c3cccnc3)CC2)cc1 (stereo unspecified) | -17% | -1% | . | -13% | 0% | 4% | .
O=C1CC(=O)N(Cc2ccco2)C(=S)N1 | ? | 35µM* | 10µM* | 3.2µM* | 3.2µM* | 7.9µM* | -97%
COc1ccc(/C=C/c2nc3ccccc3n2C)cc1 | 139% | -15% | -3% | -1% | -14% | 0% | 4.1µM*
Cc1cccc(NC(=O)c2cc3c(=O)n4ccccc4nc3s2)c1 | ? | ? | ? | 45µM* | 1% | 7.1µM* | . | POLI cherry-pick=67*
Cc1cc(C)c2cc3c(N)c(C(=O)Nc4c(C)[nH]c(=O)[nH]c4=O)sc3nc2c1 | ? | ? | ? | 45µM* | -20% | ? | . | POLI cherry-pick=?
CCOc1ccc(OCC(=O)Nc2nccs2)cc1 | -1% | -3% | -6% | -14% | 4% | 0% | 13µM*
O=C(O)C1Cc2ccccc2CN1S(=O)(=O)/C=C/c1ccccc1 (stereo unspecified) | 36% | 11% | -1% | -20% | -16% | -3% | .
O=C(O)c1cccc(-n2c(O)c(C=C3N=c4ccccc4=N3)sc2=S)c1 | -13% | -16% | -20% | ? | -7% | 10% | .
O=C(N/N=C/c1cccc([N+](=O)[O-])c1)c1cc2c(ccc3ccccc32)o1 | ? | -12% | -9% | ? | 0% | 20% | . | POLI cherry-pick=47*
CSc1cccc(NC(=O)CN2C(=O)COc3ccc(S(=O)(=O)N4CCC(C)CC4)cc32)c1 | 8% | -19% | . | -14% | -5% | 11% | .
CC(=O)c1ccc2c(c1)C1C=CCC1C(C(=O)O)N2 (stereo unspecified) | 1.6µM* | 13µM* | 14µM* | 1µM* | 3.5µM* | 32µM* | 9.2µM*
COc1ccc(B(O)O)c(CN2CCN(C(=O)OC(C)(C)C)CC2)c1 | ? | -10% | -9% | -6% | -26% | . | ?
O=C(/C=C/c1ccoc1)c1ccccc1O | 13% | 0% | -8%[57.1 µM] | -18% | -28% | -25% | .
